Results on eight compounds are retold here after PubChem BioAssay (EPA / NIEHS).

Inconclusive results are not listed. Activity calls are given as the source filed them. How the source made its calls, unless noted: active means hit-call score of the fitted dose curve at least 0.9, where 1 is the maximum; inactive means score below 0.9.

A short description of assay [1]: CCTE_Mundy_HCI_Cortical_Synap_Neur_Matur_NeuriteLength: CCTE's Synaptogenesis and Neurite Maturation Assay in rat cortical cells for Neurite Length, Mundy Lab (AID 2284214). The gist of the method: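 Cultures of rat primary cortical cells received chemical at DIV 7 and were fixed at DIV 12, after glial arrest with AraC at DIV 5. Neurite length was measured by automated imaging of MAP2 immunofluorescence.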

The nature of assay [2]: CCTE_Mundy_HCI_Cortical_Synap_Neur_Matur_NeuriteSpotCountPerNeuron: CCTE's Synaptogenesis and Neurite Maturation Assay in rat cortical cells for Neurite Spot Count per Neuron Count, Mundy Lab (AID 2284215). The gist of the method: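 Rat cortical primary cultures; AraC DIV 5 to arrest glia; dosing + media change DIV 7; fixed DIV 12. Anti-MAP2/anti-synaptophysin, Hoechst nuclei; HCI puncta count per neuron, positive fitting direction vs DMSO.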

The nature of assay [3]: CCTE_Mundy_HCI_Cortical_Synap_Neur_Matur_SynapseCount: CCTE's Synaptogenesis and Neurite Maturation Assay in rat cortical cells for Synapse Count, Mundy Lab (AID 2284218). The gist of the method:
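Cells were plated, allowed 2 hr to attach, treated with AraC at DIV 5, then exposed to chemicals from DIV 7 until DIV 12. After fixation and MAP2/synaptophysin immunolabelling, synapses per neuron were quantified by automated imaging against DMSO.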

The nature of assay [4]: CCTE_Mundy_HCI_hN2_NOG_NeuriteCount: CCTE's Neurite Outgrowth Assay in human hN2 cells for Neurite Count, Mundy Lab (AID 2284219; active means hit-call score of the fitted dose curve at least 0.9, where 1 is the maximum). The gist of the method:
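In this morphology assay, hNP1-derived neurons received test chemical 2 h post-plating and were fixed two days later in warm paraformaldehyde/sucrose containing Hoechst 33342. Neurites, labelled by rabbit anti-βIII-tubulin (1:800) and Alexa Fluor-488 (1:500), were counted automatically.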

Assay [5] is described as follows: CCTE_Mundy_HCI_hN2_NOG_NeuriteLength: CCTE's Neurite Outgrowth Assay in human hN2 cells for Neurite Length, Mundy Lab (AID 2284220; active means hit-call score of the fitted dose curve at least 0.9, where 1 is the maximum). The gist of the method: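 Read-out is neurite length from high-content imaging of βIII-tubulin/Alexa Fluor-488-labelled neurons, referenced to DMSO controls.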
The nature of assay [6]: CCTE_Mundy_HCI_hN2_NOG_NeuronCount: CCTE's Neurite Outgrowth Assay in human hN2 cells for Neuron Count, Mundy Lab (AID 2284221; active means hit-call score of the fitted dose curve at least 0.9, where 1 is the maximum). The gist of the method: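 Read-out is the number of betaIII-tubulin-positive neurons imaged by automated high-content analysis, with DMSO as negative control.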
A short description of assay [7]: CCTE_Mundy_HCI_Cortical_Synap_Neur_Matur_NeuriteCount: CCTE's Synaptogenesis and Neurite Maturation Assay in rat cortical cells for Neurite Count, Mundy Lab (AID 2284222).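 Further: exposure from day 7 to day 12 in vitro with readout at day 12.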 The gist of the method:
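Primary rat cortical cells were plated, treated with AraC at DIV 5, then exposed to chemicals from DIV 7 through DIV 12. After fixation and immunostaining for MAP2 and synaptophysin, imaging quantified neurites, with DMSO as the negative control.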

Assay [8] is described as follows: CCTE_Mundy_HCI_Cortical_Synap_Neur_Matur_CellBodySpotCount: CCTE's Synaptogenesis and Neurite Maturation Assay in rat cortical cells for Cell Body Spot Count, Mundy Lab (AID 2284223). The gist of the method: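 Rat cortical neurons; AraC @ DIV 5; dose + media change DIV 7; fix DIV 12; anti-MAP2/anti-synaptophysin IF, Hoechst; HCI count of soma synaptophysin puncta/neuron; DMSO = negative control.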

Assay [9] in a line: CCTE_Mundy_HCI_Cortical_NOG_BPCount: CCTE's Neurite Outgrowth Assay in rat cortical cells for Branch Point Count, Mundy Lab (AID 2284237).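 On AC50: branch points counted about two days after chemical exposure.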 The gist of the method: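 Measured 50.33 h after dosing, this morphology endpoint uses rat primary cortical cultures labelled for betaIII-tubulin. Branch points are quantified by high-content imaging, with DMSO as negative control and baseline.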

Assay [10] in a line: CCTE_Mundy_HCI_hNP1_Casp3_7: CCTE's Caspase-Glo 3/7 Assay in human neuroprogenitor cells for Apoptosis, Mundy Lab (AID 2284240). The gist of the method: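 Luminescent caspase-3/7 readout, 26.5 h post-dose, in human neural progenitor cells from WA09 embryonic stem cells. Cells grew 40–44 h at 37 °C, 5% CO2 before chemical addition. Activity analysed as signal increase over DMSO baseline.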

Assay [11] can be described thus: CCTE_Mundy_HCI_hNP1_CellTiter: CCTE's Cell Titer-Glo 2 Assay in human neuroprogenitor cells for Viability, Mundy Lab (AID 2284241; active means hit-call score of the fitted dose curve at least 0.9, where 1 is the maximum;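 on AC50: a hit is a drop in ATP luminescence versus DMSO meaning reduced viability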). The gist of the method:
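Viability read as luminescent ATP content (CellTiter-Glo, 30 min room temperature) twenty-four hours after dosing, relative to DMSO. Cells: WA09-derived hNP1 neuroprogenitors on poly-L-ornithine/laminin, plated 40 to 44 hours before chemical.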

Assay [12] in a line: CCTE_Mundy_HCI_Cortical_Synap_Neur_Matur_NeuronCount: CCTE's Synaptogenesis and Neurite Maturation Assay in rat cortical cells for Neuron Count, Mundy Lab (AID 2284242; active means hit-call score of the fitted dose curve at least 0.9, where 1 is the maximum;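 on AC50: neuron number from Hoechst nuclei and MAP2 staining by high-content imaging; hits reduce neuron count versus DMSO baseline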). The gist of the method:
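Cortical cells from rat are plated, treated with AraC at DIV 5, and exposed to test chemicals with a media change at DIV 7. At DIV 12 they are fixed and immunostained (MAP2, synaptophysin), and imaged neuron counts are compared against DMSO controls.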

Assay [13] in a line: TAMU_PeakParms_SingleDonor1434_Chronotropy: Texas A&M University (TAMU) 1.5-hr Human Induced Pluripotent Stem Cell (iPSC)-derived Cardiomyocytes Calcium (Ca+2) Flux Assay for Cardiotoxicity: Chronotropy (changes in peak frequency) (AID 2284217). The conditions noted are these: actives raise or lower the signal. The gist of the method: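 iPSC-CMs, donor 1434; 4 conc (0.2–100 uM), 0.5% v/v DMSO, 90 min, 37C/5% CO2; Ca2+ flux fluorescence → peak.freq.avg; peak.freq.avg = 0 dropped; bidirectional fit vs DMSO; EC05 POD.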

Assay [14] can be described thus: TAMU_HCS_1.5hr_SingleDonor1434_Cytotoxicity: Cytotoxicity Assessment using High-content Screening (HCS) Fluorescent Imaging for the Texas A&M University (TAMU) 1.5-hr Human Induced Pluripotent Stem Cell (iPSC)-derived Cardiotoxicity Assay (AID 2284234; active means hit-call score of the fitted dose curve at least 0.9, where 1 is the maximum). The gist of the method: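 Nuclear counts from Hoechst 33342 imaging define cytotoxicity here, with EC10 (10% cell-count loss relative to DMSO) as point of departure. iPSC cardiomyocytes received 0.2-100 uM test chemical in 0.5% DMSO for 1.5 h at 37 C.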

Assay [15] is described as follows: IUF_NPC2c_oligodendrocyte_migration_120hr: Leibniz Research Institute for Environmental Medicine (IUF) 120-hour Neural Progenitor Cell Migration Assay for Oligodendrocyte Migration (NPC2c) (AID 2284297). The gist of the method:
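Read-out is the mean distance of O4-positive oligodendrocytes from the sphere core edge at 120 h, normalized to radial glia migration and fitted in the gain direction against DMSO. Spheres of primary human neural progenitors differentiated on laminin under continuous compound exposure.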

The nature of assay [16]: IUF_NPC2a_radial_glia_migration_120hr: Leibniz Research Institute for Environmental Medicine (IUF) 120-hour Neural Progenitor Cell Migration Assay for Radial Glia Migration (NPC2a) (AID 2284298). The gist of the method: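 Readout: distance in um from sphere core edge to migration-area edge, derived from Hoechst nuclei density with a threshold-defined polynomial boundary. Spheres: hNPC, GW 16-19, 0.3 mm, on PDL/laminin; exposure 5 days; DMSO is baseline.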

A short description of assay [17]: IUF_NPC2a_radial_glia_migration_72hr: Leibniz Research Institute for Environmental Medicine (IUF) 72-hour Neural Progenitor Cell Migration Assay for Radial Glia Migration (NPC2a) (AID 2284299). The gist of the method: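 Single 0.3 mm neurospheres were plated per well in N2 differentiation medium and exposed from the start of differentiation. After 72 hours, brightfield images were taken and radial glia migration from the sphere core edge was measured manually in four directions, averaged per well.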

A short description of assay [18]: CCTE_Mundy_HCI_hNP1_Pro_ResponderAvgInten: CCTE's Proliferation Assay in human neuroprogenitor cells, Mundy Lab (AID 2284224; active means hit-call score of the fitted dose curve at least 0.9, where 1 is the maximum). The gist of the method:
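Proliferation read as average intensity of BrdU-positive cells, imaged at 26.25 h post-dosing: chemical exposure started after 40–44 h culture, BrdU during final 4 h, paraformaldehyde fixation. Positive-direction fit relative to DMSO.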

A short description of assay [19]: TAMU_PeakParms_SingleDonor1434_QT: Texas A&M University (TAMU) 1.5-hr Human Induced Pluripotent Stem Cell (iPSC)-derived Cardiomyocytes Calcium (Ca+2) Flux Assay for Cardiotoxicity: QT (decay-rise ratio) (AID 2284235; active means hit-call score of the fitted dose curve at least 0.9, where 1 is the maximum). The gist of the method:
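Decay/rise ratio of calcium-flux fluorescence scored after 90 min exposure (37C) of donor 1434 iPSC cardiomyocytes to 0.2–100 uM (0.5% DMSO). Beat-cessation and severe-notch points removed; POD is EC05, a 5% rise over DMSO.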

A short description of assay [20]: CCTE_Mundy_HCI_Cortical_NOG_NeuronCount: CCTE's Neurite Outgrowth Assay in rat cortical cells for Neuron Count, Mundy Lab (AID 2284236; active means hit-call score of the fitted dose curve at least 0.9, where 1 is the maximum;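 further: neurons counted by imaging betaIII-tubulin and Hoechst stained cortical cells; cells exposed to compound for about 48 hours before fixation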). The gist of the method: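 Read-out: neuron number by high-content imaging of betaIII-tubulin (Alexa Fluor-488) and Hoechst-labelled rat primary cortical cells.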

On to `CN1C(=O)CC[C@H]1c1cccnc1`, for which the compound was classed as inactive in assay [1], in [2], in assay [3], in [4], in [5] and in assay [6]. Also, the compound was classed as inactive in [7], in assay [8], in [9], in [10], in [11] and in [12].
`CC(C)(c1cc(Br)c(O)c(Br)c1)c1cc(Br)c(O)c(Br)c1`: the outcome in assay [13] was inactive. Also, the half-maximal activity concentration (AC50) in assay [14] was 84.8 µM (active); in assay [15], 3.61 µM (active); in [16], 3.14 µM (active); in assay [17], 3.76 µM (active).
Regarding `CC/C(=C(/CC)c1ccc(O)cc1)c1ccc(O)cc1`, the AC50 in assay [1] was 9.46 µM (active); in [2] it was 14.3 µM (active); in assay [3] it was 15.4 µM (active); in assay [4], 9.12 µM (active); in assay [5] it was 7.97 µM (active); in assay [6], 3.72 µM (active). Moreover, the AC50 is 50 µM (active) in [14]; 28.9 µM (active) in assay [20]; 12.8 µM (active) in assay [9]; 26.5 µM (active) in [10]; 29.7 µM (active) in assay [11]; 14 µM (active) in assay [12]. The outcome in assay [13], in assay [7], in assay [8], in [18] and in assay [19] was inactive.
Turning to `c1ccc2ccccc2c1`, the AC50 in assay [13] is 9.92 µM (active). The compound was called inactive in assay [14] and in assay [19].
As to `CN(C)c1ccc(C(=C2C=CC(=[N+](C)C)C=C2)c2ccc(N(C)C)cc2)cc1`, the result in assay [13] was inactive. For the same compound, the AC50 is 4.8 µM (active) in assay [14] and 0.352 µM (active) in [19].
For `O=C1O[C@H]([C@@H](O)CO)C(O)=C1O`, the compound was called inactive in assay [1], in [2], in [13], in assay [3], in assay [7] and in assay [8]. Further, the outcome in [20], in assay [9], in [10], in [11], in assay [15] and in assay [16] was inactive. Further, the call in assay [17] was inactive.
Regarding `CCCOC(=O)c1cc(O)c(O)c(O)c1`, the AC50 in assay [13] was 50 µM (active); in assay [19] it was 22.1 µM (active). For the same compound, in assay [14], the result was inactive.
For `Oc1ccccc1`, the call in assay [1], in [2], in assay [3], in assay [4], in assay [5] and in [6] was inactive. Also, the result in assay [7], in assay [8], in assay [9], in [10] and in assay [11] was inactive.
